Where “and” joins values, the source holds several entries; their conditions need not be identical. Equal entries are not always repeated. Values without a mark were called inactive. Inconclusive results are not listed. Some compounds were tested as several samples or in several runs, with calls that do not always agree. Calls of active or inactive are those of the source. Unless noted, calls come from the whole dose curve; as a rule, active = well fitted curve in either direction with a large enough effect (not every such curve was filed as active); inconclusive = small, poorly fitted or top-dose-only effect, or another doubt; inactive = flat fitted curve, though single readings scatter. Bounds are passed on as bounds.

This is an account of results in PubChem BioAssay (NCATS).

Experiment [1] has as its target Lysosomal acid glucosylceramidase (Homo sapiens) (UniProt P04062). Kind of experiment: Glucocerebrosidase-p2 (AID 348; in the data active = potency below about 10 µM; note: potency is the fitted concentration of half-maximal effect). Particulars: purified GBA, blue fluorogenic substrate, 40 min. In short, it runs like this: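 Normal human glucocerebrosidase (0.2 nM) with blue fluorogenic substrate (80 uM final) in citrate/phosphate pH 5.9 with 10mM sodium taurocholate, 0.01% tween-20; 40 min RT, NaOH/glycine stop; fluorescence Ex 365/Em 440; AC50 from a titration from 0.6 nM upwards.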

Experiment [2] is described as follows: AP1 Signaling Pathway (AID 357).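 Note: ME-180 reporter cells stimulated with EGF at its EC50 level; % is set by controls: 0 for no effect and ±100 for the full control effect.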 The procedure, abridged:
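Cells are seeded overnight, exposed to compound titrations and an EC50 level of EGF for 5 hours at 37 °C, then loaded with CCF4 dye for 2.5 hours. Beta-lactamase activity under the AP-1 element is read as a blue/green ratio.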

The target in experiment [3] is Cytochrome P450 1A2 (Homo sapiens) (UniProt P05177). Kind of experiment: p450-cyp1a2 (AID 410; calls by dose curve; note: potency is the fitted concentration of half-maximal effect;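 for activity change, negative = inhibition: -100% = full effect of reference inhibitor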). In short, it runs like this:
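Luminescent demethylation readout: Luciferin-ME (100uM, equal to Km) turned over by 20nM CYP1A2 for 60 min at room temperature after NADPH regeneration addition, following 10 min compound preincubation. Normalization used 57 uM furafylline as full inhibition.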

The nature of experiment [4]: Cell Viability - BJ (AID 421; calls by dose curve;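 note: potency is the fitted concentration of half-maximal effect; cells exposed to compound for 40 hours at 37 °C before readout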). Particulars: BJ fibroblast viability, qHTS. In short, it runs like this: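 Cytotoxicity in human BJ foreskin fibroblasts is scored as loss of cellular ATP after a 40-hour exposure, measured by luciferase luminescence. Controls are DMSO and 100 uM tamoxifen.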
A short description of experiment [5]: Cell Viability - Hek293 (AID 427;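 active = compounds whose dose-response curve shows a full or clear partial loss of cell viability, called from curve shape rather than a numeric limit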;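 note: potency is the fitted concentration of half-maximal effect; cells exposed to compound for 40 hours at 37 °C before reading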). The settings on record: qHTS. In short, it runs like this: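 qHTS, human embryonic kidney (adenovirus-transformed) cells; 40 hr cpd, 37 °C; CellTiter-Glo ATP luminescence. Norm: DMSO = 0, 100 uM tamoxifen = 100% inhibition. Hill-fit AC50.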
Experiment [6] can be described thus: Cell Viability - HepG2 (AID 433; calls by dose curve;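 note: potency is the fitted concentration of half-maximal effect; potency for ATP loss meaning cytotoxicity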). The settings on record: qHTS. In short, it runs like this:
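Cytotoxicity is scored as loss of intracellular ATP in HepG2 cells exposed to compounds for 40 h. Concentration-response curves, normalized to DMSO and 100 uM tamoxifen, give AC50 values.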

Experiment [7] is described as follows: Cell Viability - MRC5 (AID 434; calls by dose curve;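 note: potency is the fitted concentration of half-maximal effect; cells exposed to compound for 40 hours at 37 °C; potency reflects cytotoxicity seen as loss of intracellular ATP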). Particulars: MRC5 lung fibroblast viability, qHTS. The procedure, abridged:
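ATP luminescence read-out (CellTiter-Glo, 20 min RT) after 40 hr, 37 °C compound exposure of 1500 MRC5 cells/well. Data normalized to DMSO (basal) and 100 uM tamoxifen (100% inhibition); AC50 from standard Hill equation.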

Experiment [8] is described as follows: Cell Viability - SK-N-SH (AID 435; calls by dose curve; note: potency is the fitted concentration of half-maximal effect). Particulars: SK-N-SH neuroblastoma cell viability qHTS. In short, it runs like this: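 Cells seeded at 1500 per well and incubated 5 hr at 37 °C. Compound added, then 40 hr at 37 °C. CellTiter-Glo added, 20 min at room temperature, luminescence read.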
A short description of experiment [9]: NFAT Signaling Pathway (AID 444).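 Note: carbachol stimulus at about its EC50 of 1 µM final; % is set by controls: 0 for no effect and ±100 for the full control effect.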 Particulars: Jurkat NFAT-bla M1, carbachol, beta-lactamase ratio, 5 h; at 38 µM (top of the series) unless noted. In short, it runs like this: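 Jurkat cells with NFAT-driven β-lactamase reporter and co-expressed M1 receptor, stimulated with carbachol (final 1 uM, ~EC50), compound titration, 5 h at 37 °C. CCF4 loaded 1 h at RT; 460/530 nm ratio gave %activity and AC50.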

Experiment [10] in a line: Stat Signaling Pathway (AID 446).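 Note: ME-180 cervical cancer cells given 40 pM IL-6 alongside compound; SIE-controlled beta-lactamase reporter measured as 460/530 nm FRET emission ratio; % is set by controls: 0 for no effect and ±100 for the full control effect.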 The settings on record: ME-180 (cervical carcinoma) SIE beta-lactamase reporter, IL-6 stimulated, 5 h; at 38 µM (top of the series) unless noted. The procedure, abridged: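 Emission at 460 and 530 nm (excitation 405 nm) reports SIE-controlled beta-lactamase in ME-180 cells. Cells received compound with 40 pM IL-6 for 5 hrs at 37 C; data scaled between 300 pM IL-6 and 125 nM JAK-inhibitor controls.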

Experiment [11] deals with Glucocorticoid receptor (Homo sapiens) (UniProt P04150). Kind of experiment: GR-GFP Redistribution (AID 450;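 active = compounds whose dose series gives a full or clear partial fitted curve of increased nuclear translocation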; note: potency is the fitted concentration of half-maximal effect). The settings on record: U2OS GR-GFP nuclear translocation, laser cytometry, 2 h.
Sequence of Glucocorticoid receptor (Homo sapiens) (P04150 whole entry, looked up, the tested form may be a part): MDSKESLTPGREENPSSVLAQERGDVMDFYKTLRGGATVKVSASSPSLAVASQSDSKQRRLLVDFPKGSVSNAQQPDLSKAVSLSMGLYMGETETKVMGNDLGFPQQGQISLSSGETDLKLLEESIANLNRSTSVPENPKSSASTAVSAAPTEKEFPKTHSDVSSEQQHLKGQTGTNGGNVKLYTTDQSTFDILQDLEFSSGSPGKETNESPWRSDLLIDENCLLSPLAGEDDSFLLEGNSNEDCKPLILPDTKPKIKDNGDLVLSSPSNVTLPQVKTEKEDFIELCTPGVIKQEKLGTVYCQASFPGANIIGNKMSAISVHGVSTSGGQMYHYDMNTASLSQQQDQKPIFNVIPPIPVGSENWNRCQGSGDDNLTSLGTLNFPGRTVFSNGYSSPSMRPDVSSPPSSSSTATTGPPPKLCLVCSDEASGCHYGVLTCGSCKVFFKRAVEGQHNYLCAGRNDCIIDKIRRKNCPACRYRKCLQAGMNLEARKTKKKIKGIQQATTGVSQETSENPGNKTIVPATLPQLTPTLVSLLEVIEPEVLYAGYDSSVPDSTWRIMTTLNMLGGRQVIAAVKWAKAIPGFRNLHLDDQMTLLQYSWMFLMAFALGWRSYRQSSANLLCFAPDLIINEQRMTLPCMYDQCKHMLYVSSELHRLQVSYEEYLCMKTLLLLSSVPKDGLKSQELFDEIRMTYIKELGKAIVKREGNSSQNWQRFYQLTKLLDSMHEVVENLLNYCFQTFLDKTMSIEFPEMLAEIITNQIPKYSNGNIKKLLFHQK
For experiment [12] the target is unchanged. Nature of the experiment: GR-EFC Redistribution (AID 451; calls by dose curve; note: potency is the fitted concentration of half-maximal effect). The settings on record: CHO-K1 GR-EFC translocation, beta-gal luminescence, 2 h. In short, it runs like this: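 CHO-K1 cells expressing nuclear EA and GR-ED fragments of b-gal; compounds titrated up to 46 uM final, 2 h at 37 C. GR nuclear translocation read as complemented b-gal luminescence after 1 h RT detection.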

Experiment [13] concerns the target Mitogen-activated protein kinase 10 (Mus musculus) (UniProt Q61831). Nature of the experiment: JNK3 AlphaScreen Assay (AID 530).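 Note: kinase came from lysate of stimulated human HepG2 cells; signal reports phosphorylation of biotinylated GST-cJun 1-79 at Ser73 with 10 µM ATP; % is set by controls: 0 for no effect and ±100 for the full control effect.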 The procedure, abridged:
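Activity was read by AlphaScreen after JNK3-containing HepG2 lysate (cytokine pre-activated) phosphorylated biotinylated GST-cJun with 10 uM ATP at room temperature. Phospho-Ser73 cJun antibody with Protein-A acceptor beads provided detection.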

The nature of experiment [14]: Cell Viability - N2a (AID 540; active = well fitted curve in the direction sought with a large enough effect; an effect the other way counts as inactive or inconclusive;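 note: plate controls were DMSO alone for no effect and tamoxifen control for full effect; nearly all actives have a fitted effect of over 45% in size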). The settings on record: N2a mouse neuroblastoma cell viability; activity change, negative = cytotoxicity: at 92.2 µM (top of the series). The procedure, abridged: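 CellTiter-Glo ATP luminescence, read 20 min after reagent at room temperature, reported viability following 40 h compound treatment at 37 °C. N2a mouse neuroblastoma cells seeded 1500/well; Hill equation gave AC50.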

A short description of experiment [15]: Cell Viability - NIH 3T3 (AID 541; active = well fitted curve in the direction sought with a large enough effect; an effect the other way counts as inactive or inconclusive;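 note: plate controls were DMSO alone for no effect and tamoxifen positive control for full effect; nearly all actives have a fitted effect of over 25% in size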). Particulars: NIH 3T3 cell viability, qHTS. The procedure, abridged: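 Intracellular ATP (CellTiter-Glo luminescence, 20 min at room temperature) measured after 40 hr compound exposure at 37 °C of 1000 NIH 3T3 mouse fibroblasts/well in complete medium; AC50 derived by Hill-equation modelling of qHTS concentration-response curves.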

Experiment [16] can be described thus: Cell Viability - HUV-EC-C (AID 542; active = well fitted curve in the direction sought with a large enough effect; an effect the other way counts as inactive or inconclusive; note: % is set by controls: 0 for no effect and ±100 for the full control effect; nearly all actives have a fitted effect of over 35% in size). In short, it runs like this:
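CellTiter-Glo luminescence measured ATP loss in HUV-EC-C cells (1000/well) after 40 hr compound exposure at 37 °C, in complete culture medium. Concentration-response data were Hill-fitted to give AC50.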

Experiment [17] is described as follows: Cell Viability - H-4-II-E (AID 543; active = well fitted curve in the direction sought with a large enough effect; an effect the other way counts as inactive or inconclusive; note: % is set by controls: 0 for no effect and ±100 for the full control effect; nearly all actives have a fitted effect of over 35% in size). The procedure, abridged:
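CellTiter-Glo luminescence (intracellular ATP) measured after 40 h compound exposure at 37 °C in H-4-II-E rat hepatoma cells seeded at 1500/well. Values are AC50s fitted with the standard Hill equation.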

A short description of experiment [18]: Cell Viability - SH-SY5Y (AID 544; active = well fitted curve in the direction sought with a large enough effect; an effect the other way counts as inactive or inconclusive; note: potency is the fitted concentration of half-maximal effect; nearly all actives have a fitted effect of over 55% in size). The procedure, abridged: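 Cytotoxicity measured via ATP-dependent luciferase luminescence (CellTiter-Glo) following 40 h, 37 °C exposure of 1500 SH-SY5Y cells per well. Concentration-response data were fitted with the standard Hill equation to give AC50.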
A short description of experiment [19]: Cell Viability - Renal Proximal Tubule (AID 545; active = well fitted curve in the direction sought with a large enough effect; an effect the other way counts as inactive or inconclusive;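 note: 0% = DMSO only and -100% = 100 µM tamoxifen; nearly all actives have a fitted effect of over 40% in size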). The settings on record: renal proximal tubule cells viability; activity change, negative = cytotoxicity: at 91.7 µM (top of the series). The procedure, abridged: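 Cytotoxicity is scored as a concentration-dependent drop in cellular ATP in primary rat renal proximal tubule cells exposed for 40 hr. AC50 derives from Hill modelling.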

Sequence of Cytochrome P450 1A2 (Homo sapiens) (P05177 whole entry, looked up): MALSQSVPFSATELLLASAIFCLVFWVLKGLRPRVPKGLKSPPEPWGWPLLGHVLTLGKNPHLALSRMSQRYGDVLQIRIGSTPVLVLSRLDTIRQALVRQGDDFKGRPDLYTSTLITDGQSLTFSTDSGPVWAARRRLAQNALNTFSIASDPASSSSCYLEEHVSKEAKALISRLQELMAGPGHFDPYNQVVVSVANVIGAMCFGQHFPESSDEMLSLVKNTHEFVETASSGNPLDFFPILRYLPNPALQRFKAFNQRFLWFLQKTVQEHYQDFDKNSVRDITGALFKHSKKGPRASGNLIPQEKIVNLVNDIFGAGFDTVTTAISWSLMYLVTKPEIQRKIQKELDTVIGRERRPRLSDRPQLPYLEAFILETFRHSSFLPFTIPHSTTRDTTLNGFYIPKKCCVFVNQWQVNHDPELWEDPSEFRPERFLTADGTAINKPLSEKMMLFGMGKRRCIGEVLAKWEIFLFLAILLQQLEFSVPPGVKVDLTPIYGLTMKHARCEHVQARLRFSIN
Sequence of Lysosomal acid glucosylceramidase (Homo sapiens) (P04062 whole entry, looked up): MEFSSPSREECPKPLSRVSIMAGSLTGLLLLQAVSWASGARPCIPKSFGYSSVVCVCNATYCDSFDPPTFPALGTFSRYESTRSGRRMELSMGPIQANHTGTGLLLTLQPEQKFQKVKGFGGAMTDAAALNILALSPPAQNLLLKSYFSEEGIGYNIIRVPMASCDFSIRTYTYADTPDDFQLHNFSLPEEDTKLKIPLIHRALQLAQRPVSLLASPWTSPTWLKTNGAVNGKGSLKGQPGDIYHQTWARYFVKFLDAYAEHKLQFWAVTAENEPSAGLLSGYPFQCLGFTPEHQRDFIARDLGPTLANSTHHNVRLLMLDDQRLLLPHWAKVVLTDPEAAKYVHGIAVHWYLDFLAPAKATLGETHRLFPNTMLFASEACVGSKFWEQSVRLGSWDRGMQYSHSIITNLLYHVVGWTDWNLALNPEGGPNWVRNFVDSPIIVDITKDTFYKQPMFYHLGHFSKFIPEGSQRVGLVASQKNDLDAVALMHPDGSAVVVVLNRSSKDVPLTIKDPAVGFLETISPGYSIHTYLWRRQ

As to `CC(C)(C)c1cc(O)ccc1O`, the Potency is more than 11.4 µM in [1]; more than 92 µM in experiment [4]; more than 92 µM in experiment [5]; more than 92 µM in experiment [6]; more than 92 µM in experiment [7]; more than 92 µM in [8]. Also, the Potency in experiment [11] was more than 46 µM; in [12], more than 9.22 µM; in [18], 10 µM (active) and 12.6 µM (active). Besides, the activity change, negative = inhibition was 7.46% [at 7.69 µM] in experiment [2], -8.4% [at 11.4 µM] in experiment [3] and -2.58% [at 7.69 µM] in experiment [9]. Besides, in experiment [10], the activity, negative = inhibition was -2.67% [at 7.69 µM]. Also, the compound was called inactive in [13]. In addition, the Potency entry in experiment [14], in [16], in [17] and in experiment [19] was “inactive” throughout. Also, the activity change, negative = cytotoxicity in experiment [15] (activity change, negative = cytotoxicity: at 92.2 µM (top of the series)) was -106% (active); in experiment [15] (at 92.2 µM (top of the series)) it was -22.3%.

As for `NC(=O)c1cc(N2CC2)c([N+](=O)[O-])cc1[N+](=O)[O-]`, the outcome in experiment [2] and in experiment [13] was inactive. Moreover, the Potency entry in experiment [3] is “inactive”. Also, the activity change, negative = inhibition in experiment [9] is 1.65%. Besides, the activity, negative = inhibition in experiment [10] was 19.5%. The Potency in [11] and in experiment [12] was more than 46 µM throughout.

Turning to `CN(N=O)c1cc(O)ccc1O`, the outcome in [2] was inactive. Also, the Potency was 31.6 µM (active) in [3], more than 46 µM in experiment [11] and more than 46 µM in experiment [12]. For the same compound, in [9], the activity change, negative = inhibition is 0.498%.

For the compound `NCCCP(=O)(O)O`, the compound was classed as inactive in experiment [2] and in experiment [13]. In addition, the Potency result in [3] was “inactive”. The activity change, negative = inhibition in experiment [9] is -4.18%. The activity, negative = inhibition in experiment [10] is 26.4%. In addition, the Potency in experiment [11] and in experiment [12] was more than 46 µM throughout.

In the case of `CCCN(CCC)CCc1c[nH]c2ccc(C(N)=O)cc12`, the compound was called inactive in experiment [2] and in experiment [13]. Moreover, the Potency in experiment [3] was 15.8 µM (active); in experiment [11], more than 46 µM; in experiment [12] it was more than 46 µM. For the same compound, the activity change, negative = inhibition in [9] is -26.6%. In experiment [10], the activity, negative = inhibition was 22.9%.

Take `CN1CCc2cc(O)cc3c2[C@H]1Cc1ccc(O)c(O)c1-3`: the compound was called inactive in experiment [2]. Moreover, the Potency in experiment [3] was 12.6 µM (active); in experiment [11], more than 46 µM; in experiment [12], more than 46 µM. Moreover, the activity change, negative = inhibition in experiment [9] is -24.8%. In addition, the activity, negative = inhibition in experiment [10] is -18.2%.

Consider `COc1ccc2[nH]c3c(c2c1)CCNC3`, for which, in experiment [2], the outcome was inactive. The Potency is 3.16 µM (active) in [3], more than 46 µM in [11] and more than 46 µM in experiment [12]. For the same compound, the activity change, negative = inhibition in experiment [9] was 4.34%. The activity, negative = inhibition in [10] is 9.97%.

`N#CC(C#N)=Cc1cc(O)c(O)c(O)c1`: the call in experiment [2] was inactive. The Potency result in experiment [3] is “inactive”. The activity change, negative = inhibition in experiment [9] was -8.53%. Besides, the activity, negative = inhibition in experiment [10] was 2.4%. The Potency in experiment [11] and in [12] was more than 46 µM throughout.
